Source: PubChem BioAssay AID485273 (Sanford-Burnham Center for Chemical Genomics, 2010)
In all, about 330,000 compounds went through this assay and about 1,500 (0.45%) were called active. This is one part of a sample in which actives are shown more often than they occur. Cut-off read from the data, not from the text of the source: active = inhibition above about 45% (passing the limit was not always enough); inconclusive = no clear call, values can overlap the other calls.

Molecular target: Ubiquitin-conjugating enzyme E2 N (Homo sapiens) (UniProt P61088)
Sequence (P61088 whole entry, looked up): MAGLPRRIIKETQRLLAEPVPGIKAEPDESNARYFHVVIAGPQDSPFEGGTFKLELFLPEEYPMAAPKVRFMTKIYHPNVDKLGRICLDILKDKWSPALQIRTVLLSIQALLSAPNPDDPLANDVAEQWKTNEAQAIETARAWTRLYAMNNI
Test: blockers of UBC13 ubiquitin chain synthesis – biochemical, TR-FRET, uHTS, primary screen (AID 485273)
Details: UBC13 polyubiquitin chain formation, at 20 µM, stronger effect = higher value

Structure (SMILES)	inhibition
C#CCOCCOCCOCCNc1nc(N2CCN(C(=O)[C@H](Cc3ccc(O)cc3)n3cc(C(N)CC(C)C)nn3)CC2)nc(N2CCN(C(=O)[C@H](CCC(=O)O)n3cc(C(N)[C@H](C)CC)nn3)CC2)n1 (stereo partly specified)	-7.8% (inactive)
O=C(NCc1csc(-c2cccs2)n1)C1CC1	-1.3% (inactive)
OCCN(Cc1ccccc1)Cc1ccc(Cl)cc1	5.2% (inactive)
CCN(CC)S(=O)(=O)c1cc(C(=O)Nc2ccccn2)ccc1C	-8.9% (inactive)
COc1ccc(C(CNC(=O)c2ccc(S(=O)(=O)Nc3ccccc3C)cc2)N2CCOCC2)cc1 (stereo unspecified)	-1.4% (inactive)
C#CCOCCOCCOCCNc1nc(N2CCN(C(=O)[C@H](C(C)C)n3cc(CCO)nn3)CC2)nc(N2CCN(C(=O)[C@H]([C@@H](C)CC)n3cc(CCCN=C(N)N)nn3)CC2)n1	19.7% (inactive)
Cc1ccc(C(C(=O)NCC2CCCO2)N(C(=O)c2snc(C(N)=O)c2N)c2ccc(C(C)C)cc2)o1 (stereo unspecified)	45.7% (active)
COc1ccccc1C(=O)N(C1=NC(C)CS1)c1ccc(Cl)cc1 (stereo unspecified)	1.5% (inactive)
O=C(CN1CCN(c2ccc(F)cc2)CC1)Nc1cccc(C(F)(F)F)c1	-4.5% (inactive)
CCOc1ccc(-n2c(N)c(C(=O)NCC3CCCO3)sc2=S)cc1 (stereo unspecified)	3.2% (inactive)
CCN1C(=NCc2ccc(OC)cc2)N[C@@H](CCc2ccccc2)[C@H](C(=O)NCc2ccc(OC)cc2)[C@H]1C	48.7% (active)
COC(=O)/C(=C1\Oc2ccc(C(C)(C)C)cc2S1)C(F)(F)F	-10.5% (inactive)
CCOc1ccccc1N1CN(Cc2ccccc2)CNC1=S	-1.7% (inactive)
CCN1C(=S)N[C@@H](CCc2ccccc2)[C@H](C(=O)OC)[C@H]1C	4.5% (inactive)
CCCCN(CCCC)CCC(O)c1cc2c(Cl)cc(Cl)cc2c2cc(C(F)(F)F)ccc12 (stereo unspecified)	51.7% (active)
CCOC(=O)c1ccccc1NC(=O)COC(=O)C(Cc1c[nH]c2ccccc12)NC(C)=O (stereo unspecified)	3.4% (inactive)
COC(=O)CNC(=O)c1cc(-c2ccncc2)nc2ccccc12	-0.6% (inactive)
O=C(COC(=O)Cn1cnc2ccccc2c1=O)NCc1ccccc1Cl	45.4% (active)
CCN(CC)C(=O)N(CC)Cc1ccccc1	6.4% (inactive)
CCCC1C(=O)N2C(N(C)C)=Nc3ccc(C)cc3N2C1=O (stereo unspecified)	-21% (inactive)
COc1ccc(S(=O)(=O)NNC(=O)Nc2ccc(C)cc2)c(OC)c1	-8.1% (inactive)

Structure (SMILES)	inhibition
CCN1CCN(CCNC(=O)c2ccc(/C=C3/Sc4ccccc4N(Cc4cccc(C)c4)C3=O)cc2)CC1	50.8% (active)
Cc1cccc(CNS(=O)(=O)c2ccc(-c3cnc(C4CC4)o3)cc2)c1	-0.4% (inactive)
COc1ccc(N2CCN(CCNC(=O)Nc3cc(Cl)ccc3Cl)CC2)cc1	5.5% (inactive)
O=C1CC(Cc2ccc(Cl)cc2)C(=O)N1c1cc(Cl)ccn1 (stereo unspecified)	0% (inactive)
Cc1cc(C)n(CC(O)COc2ccc(C(C)(C)C)cc2)n1 (stereo unspecified)	-14.2% (inactive)
C/C(=N\NC(=O)OC(C)(C)C)c1ccc[nH]1	0.6% (inactive)
CC(OC(=O)CN1C(=O)C2CCCCC2C1=O)C(=O)Nc1ncc(Cl)cc1Cl (stereo unspecified)	-6.5% (inactive)
Cc1ccc2nc(Nc3ccccc3O)nc(-c3ccccc3)c2c1	0.7% (inactive)
O=C(NNC(=O)c1ccc(Cl)nc1)c1ccc(Br)cc1	6.7% (inactive)
CCN(CC(=O)NCc1cccs1)C(=O)c1ccccc1F	-3.4% (inactive)
COc1ccccc1N(C)S(=O)(=O)c1ccc(Cl)c(C(=O)N2CCC(C(N)=O)CC2)c1	1.7% (inactive)
Cn1cc(Cl)c(C(=O)NNC(=S)Nc2cccc(Cl)c2)n1	-10.5% (inactive)
COc1ccc(-c2sc3ccc(OC)cc3c2C#Cc2ccccn2)cc1	29.9% (inactive)
CC[n+]1cc(C)ccc1/C=C/c1ccc(N(C)C)cc1	-286% (inactive)
COc1cc(C(C(=O)NC2CCCC2)N(Cc2ccccc2)C(=O)c2snc(C(N)=O)c2N)ccc1O (stereo unspecified)	13.8% (inactive)
CCOC(=O)c1nnn(-c2nonc2OC)c1-c1ccccc1	1% (inactive)
COc1cc(/C=N/NC(=O)CNC(=O)c2ccncc2)ccc1OC(C)=O	-6.5% (inactive)
O=S(=O)(NC1CCCC1)c1ccc(-n2cnnn2)cc1	0.2% (inactive)
CCN(CC)S(=O)(=O)c1ccc(NC(=O)c2cccnc2Cl)c(NC(=O)c2cccnc2Cl)c1	-5.6% (inactive)
CC(=O)NC(Cc1ccc(F)c(F)c1)C(=O)NC1CCN(c2nnnn2-c2ccccc2)CC1 (stereo unspecified)	-5.3% (inactive)
CN(C)/C=C/c1c(C#N)c(=O)ncn1Cc1ccccc1	-4.7% (inactive)

Structure (SMILES)	inhibition
Cc1nc(N2CCN(c3ccccn3)CC2)c2c(C)c(C(=O)Nc3ccc(F)cc3)sc2n1	47.4% (active)
CCOc1ccc(N(C(=O)c2snc(C(N)=O)c2N)C(C(=O)NCC2CCCO2)c2c[nH]c3ccccc23)cc1 (stereo unspecified)	89.4% (active)
O=S(=O)(c1ccc(NC(=S)NN=C(C2CC2)C2CC2)cc1)N1CCOCC1	45.9% (active)
C#CCOCCOCCOCCNc1nc(N2CCN(C(=O)C([C@@H](C)CC)n3cc(C(N)COC(=O)C(F)(F)F)nn3)CC2)nc(N2CCN(C(=O)[C@H](Cc3ccc(O)cc3)n3cc(C(N)[C@H](C)CC)nn3)CC2)n1 (stereo partly specified)	37.1% (inactive)
CN1CCN(C(=O)CCc2nc(-c3ccc(Cl)cc3)no2)CC1	-0.3% (inactive)
FC(F)(F)c1ccnc(Oc2ccc(C3=NCCS3)cc2)c1	7.6% (inactive)
O=C(COc1ccc2ccc(=O)oc2c1)NCC(O)c1ccccc1 (stereo unspecified)	4.2% (inactive)
O=C(/C=C/c1cccc([N+](=O)[O-])c1)OCC(=O)N1CCOCC1	-13.5% (inactive)
C=CCn1c(SCc2ccc(Cl)c(Cl)c2)nnc1C(CO)NC(=O)c1ccc(OC)cc1 (stereo unspecified)	15.9% (inactive)
O=C(NCC(=O)N(Cc1cccs1)C(C(=O)NC1CCCCC1)c1ccco1)c1cccs1 (stereo unspecified)	-5.1% (inactive)
CCOC(=O)C1=C(c2ccccc2)O/C(=C(/C(=O)OC)C(F)(F)F)S1	46.8% (active)
Cc1ccccc1CCNC(=O)C1CCC(=O)N(Cc2ccc(Cl)cc2)C1 (stereo unspecified)	1.4% (inactive)
Cc1cccc(N(C(=O)c2sc(C)nc2C)C(C(=O)NCC2CCCO2)c2ccccc2)c1 (stereo unspecified)	2.5% (inactive)
CN(C)C(=O)c1ccc2c(c1)C1C3CCC(C3)C1C(c1ccccc1)N2 (stereo unspecified)	-13.6% (inactive)
CCn1ccnc1CN1CCCC(C(=O)c2ccc3c4c(cccc24)CC3)C1 (stereo unspecified)	19.1% (inactive)
Cc1ccc2c(c1)N(CC(=O)N1CCC(O)CC1)C(=O)CO2	-0.3% (inactive)
CN(C(=O)COC(=O)c1cc(=O)[nH]c2ccccc12)C1CCCCC1	5.6% (inactive)
Cc1cccc(Cn2cnc3c(N)c(C)c(C)cc32)c1	3.8% (inactive)
Cc1cccc(NC(=O)c2cccc(S(=O)(=O)N3CCCC3)c2)n1	2.6% (inactive)
N#Cc1c(-c2ccc(Cl)cc2)c2c([nH]c1=S)CCCC2	47.4% (active)
O=C(Nc1ccc(F)cc1)C(=O)c1cn(CC(=O)N2CCOCC2)c2ccccc12	-4.6% (inactive)

Structure (SMILES)	inhibition
C#CCOCCOCCOCCNc1nc(N2CCN(C(=O)[C@H](CO)n3cc([C@@H](N)C(C)C)nn3)CC2)nc(N2CCN(C(=O)[C@H](CCC(=O)O)n3cc([C@@H](N)[C@H](C)CC)nn3)CC2)n1	8.2% (inactive)
COc1cccc(OCc2cc(/C=N/NC(=O)c3nc(Cl)c(Cl)c(N)c3Cl)ccc2OC)c1	-21.4% (inactive)
CC(=O)Nc1ccc(NC(=O)c2sc3nc4c(c(-c5ccc(C)cc5)c3c2N)CCC4)cc1	54% (active)
c1ccc(CCC2=NCCn3cccc32)cc1	-3.6% (inactive)
CCc1ccc(NC(=O)C(C)OC(=O)/C=C/c2cccc([N+](=O)[O-])c2)cc1 (stereo unspecified)	-15.4% (inactive)
c1ccc(C[C@H]2CNCCN2CCC23CC4CC(CC(C4)C2)C3)cc1	55.8% (active)
COc1ccc(NC(=O)c2sc3nc(C)nc(N4CCN(c5ccccn5)CC4)c3c2C)c(OC)c1	5.6% (inactive)
O/N=C(\C[n+]1ccccc1)c1ccc(Br)cc1	-4.7% (inactive)
COC(=O)C(C)Oc1ccc2c(-c3cccc([N+](=O)[O-])c3)cc(=O)oc2c1 (stereo unspecified)	-16.8% (inactive)
Cc1cccc(-c2nc3ccc(C(=O)NCCN4CCN(C)CC4)cc3nc2-c2cccc(C)c2)c1	57.2% (active)
O=C(Nc1cccnc1Oc1ncnc2cc(Cl)ccc12)c1ccc(F)cc1	2.8% (inactive)
CC1CC(C)(C)n2c(O)c(N=NC(N)=S)c3cccc1c32 (stereo unspecified)	92.1% (active)
C#CCOCCOCCOCCNc1nc(N2CCN(C(=O)C(Cc3ccc(O)cc3)n3cc(C(N)CC(C)C)nn3)CC2)nc(N2CCN(C(=O)C(Cc3ccc(O)cc3)n3cc(C(N)C(C)CC)nn3)CC2)n1 (stereo unspecified)	45.5% (active)
CCn1cc(C(=O)NCC(=O)NC(C)(C)CO)c(=O)c2cc3c(cc21)OCO3	3.5% (inactive)
CCN(CC)CCC(c1cc(OC)c(OC)c(OC)c1)c1c(OC)cc(OC)c2c(-c3ccccc3)cc(=O)oc12 (stereo unspecified)	50.2% (active)
O=C(CCC(=O)c1ccccc1)NCc1cccc(C(F)(F)F)c1	-0.5% (inactive)
COc1ccc2c(CC(=O)NNC(=O)c3ccccc3F)coc2c1	7.9% (inactive)
COc1ccccc1NC(=O)CCN1CCN(c2ccc(Cl)cc2)CC1	-6% (inactive)
